Growth data for 8 compounds are collected here from PubChem BioAssay (NCI).

Experiment in all cases: NCI-60 one-dose screen, 48 h (100 = growth as untreated, 0 = no growth, -100 = all killed)
Common to all, as to settings: 10 µM unless noted

The subject of experiment [1] is HCT-15 colon.
Experiment [2] deals with HT29 colon.
For experiment [3], the system named is SNB-75 CNS.
The test system of experiment [4] is SNB-19 CNS.
Experiment [5] concerns U251 CNS.
Experiment [6] relates to PC-3 prostate.
Experiment [7] concerns SK-MEL-5 melanoma.
In experiment [8] the test system is UACC-62 melanoma.
Experiment [9] concerns LOX IMVI melanoma.
Experiment [10] relates to SK-MEL-28 melanoma.
For experiment [11], the system named is SK-MEL-2 melanoma.
In experiment [12] the test system is EKVX NSCLC.
Experiment [13] has as its system SN12C renal.
In experiment [14] the test system is UO-31 renal.
For experiment [15], the system named is TK-10 renal.
Experiment [16] concerns ACHN renal.
The test system of experiment [17] is CAKI-1 renal.
Experiment [18] has as its system A498 renal.
Experiment [19] has as its system CCRF-CEM leukemia.
In experiment [20] the test system is MOLT-4 leukemia.

This is part of a sample that, as a whole, favours compounds with a hit. Of some 83,000 tested, about 20% had one in any assay.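 Single-concentration screen, 48 h exposure, 96-well plates. Endpoint: percent growth. Below 10 = active.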 Values without a mark were called inactive. Activity calls are given as the source filed them.

Take `Fc1ccc(C2CC(c3cccc(Nc4ccncc4)c3)=NN2c2cc(Cl)cc(Cl)c2)cc1` (stereo unspecified): the growth in [1] is -42.3% (active); in experiment [2], -21.5% (active); in [3] it was 72.2%; in experiment [4] it was 82.3%; in [5] it was -29.5% (active); in experiment [6], 26%. In addition, the growth is 84.7% in experiment [7]; 98.7% in [8]; -83% (active) in [9]; 20.2% in [10]; 105% in experiment [11]; 80% in experiment [12]. In addition, the growth was 72% in [13]; 47.6% in experiment [14]; 74.8% in [15]; 43.3% in [16]; 31.1% in [17]; 94.5% in [18]. The figures for the growth in experiment [19] and in experiment [20] were 0.277% (active) and 1.57% (active), respectively.
On to `O=S(=O)(c1ccccc1)N1CCCc2ccccc21`, for which the growth in [1] was 99.3%; in experiment [2], 99.8%; in experiment [3], 95%; in experiment [4], 97.2%; in experiment [5], 90.3%; in [6] it was 91.3%. Moreover, the growth in [7] was 102%; in experiment [8], 91.7%; in experiment [9], 96.4%; in experiment [10], 105%; in experiment [11], 103%; in experiment [12] it was 101%. Moreover, the growth in experiment [13] is 98.9%; in experiment [14], 80.4%; in experiment [15], 94.5%; in [16] it was 99.4%; in [17] it was 101%; in experiment [18], 77.1%. The results for the growth in experiment [19] and in [20] were 92.4% and 94.6%, respectively.
As to `COc1cc(-c2cc(=O)oc3cc(O)ccc23)c(OC)c2c1OCO2`, the growth in [1] was 92.4%; in experiment [2] it was 102%; in experiment [3], 84.9%; in experiment [4], 97.4%; in [5] it was 94.6%; in experiment [6], 80.6%. In addition, the growth is 90.6% in [7]; 74.3% in experiment [8]; 93.8% in [9]; 97% in [10]; 96.6% in [11]; 90.6% in [12]. Moreover, the growth in [13] was 84%; in [14], 72.2%; in [15], 108%; in experiment [16] it was 91.2%; in experiment [17], 76.9%; in experiment [18], 94.6%. In experiment [20], the growth was 100%.
On to `CN1CCN(c2c(F)cc(NC3=C(Cl)C(=O)c4ncccc4C3=O)cc2F)CC1`, for which the growth in experiment [1] was 63.3%; in [2] it was 104%; in [3] it was 87.8%; in experiment [4], 101%; in experiment [5] it was 103%; in experiment [6] it was 88.5%. Further, the growth in [7] is 100%; in experiment [8], 100%; in [9], 5.89% (active); in experiment [10], 69.8%; in experiment [11], 99.2%; in experiment [12], 91%. For the same compound, the growth is 84.2% in experiment [13]; 34.3% in experiment [14]; 66.9% in [15]; -63% (active) in experiment [16]; 62.2% in experiment [17]; 88.1% in [18]. Further, the growth was 5.66% (active) in experiment [19] and 0.45% (active) in experiment [20].
On to `COc1cc(-c2cc(=O)oc3cc(O)ccc23)cc(OC)c1OC`, for which the growth in [1] was 91.3%; in [2], 95.1%; in experiment [3], 74.5%; in experiment [4], 95.3%; in experiment [5], 96.7%; in experiment [6] it was 71.9%. Further, the growth in experiment [7] is 91.4%; in experiment [8], 88.1%; in experiment [9] it was 97.1%; in experiment [10] it was 99.3%; in [11], 101%; in [12], 89.8%. The growth was 79% in [13]; 72.2% in [14]; 110% in experiment [15]; 89.3% in experiment [16]; 74% in experiment [17]; 101% in [18]. In addition, the growth in experiment [20] was 92.9%.
Take `NS(=O)(=O)c1cccc(NC(=O)C(=O)C2C(=O)Nc3ccccc32)c1` (stereo unspecified): the growth in [1] was 99.8%; in [2], 102%; in [3] it was 74.6%; in experiment [4], 100%; in experiment [5], 107%; in experiment [6], 88.8%. Further, the growth in [7] was 96.7%; in experiment [8], 94.4%; in experiment [9], 95.6%; in experiment [10], 107%; in experiment [11], 113%; in experiment [12] it was 76%. The growth was 99.5% in [13]; 67.2% in experiment [14]; 129% in experiment [15]; 90.4% in [16]; -3.03% (active) in experiment [17]; 120% in experiment [18]. For the same compound, the growth is 69.7% in experiment [19] and 100% in experiment [20].
As for `CCCCCCCCN1C(=O)/C(=c2\sc3n(c2=O)C2C(NN=3)N(CC)C(=O)N2CC)c2ccccc21` (stereo unspecified), the growth was 93.2% in [1]; 100% in experiment [2]; -13% (active) in experiment [3]; 45.7% in experiment [4]; 46.2% in experiment [5]; 81.7% in experiment [6]. Moreover, the growth in experiment [7] was 96.9%; in experiment [8], 76.3%; in [9] it was 81.9%; in experiment [10], 88.3%; in experiment [11] it was 86.8%; in experiment [12], 73.9%. Moreover, the growth is 86.1% in experiment [13]; 66.8% in [14]; 110% in [15]; 73.8% in [16]; 49.3% in experiment [17]; 86.9% in [18]. Besides, the growth in experiment [20] is 101%.
`COc1ccc(/C=C(/c2ccccc2)[N+](=O)[O-])cc1`: the growth in experiment [1] is -35% (active); in experiment [2], -26.7% (active); in experiment [3] it was -85.5% (active); in experiment [4] it was -19% (active); in experiment [5] it was -95.4% (active); in experiment [6], -56.7% (active). Also, the growth in experiment [7] was -91.5% (active); in experiment [8] it was -17.6% (active); in [9] it was -89.6% (active); in [10] it was -17.7% (active); in experiment [11] it was -49.7% (active); in [12], -29.6% (active). The growth was -38.4% (active) in experiment [13]; -100% (active) in experiment [14]; -83.2% (active) in experiment [15]; -97.4% (active) in experiment [16]; -88.3% (active) in experiment [17]; 10% in [18]. Also, the growth in [20] was -15.5% (active).
